Among the data in PubChem BioAssay (EPA / NIEHS) are outcome and AC50 values, retold here.

Active and inactive are the calls of the source. Rule for the calls: active = hit-call score of the fitted dose curve at least 0.9, where 1 is the maximum; inactive = score below 0.9.

The nature of assay [1]: ATG_GRE_CIS: Attagene CIS-FACTORIAL HepG2 Assay for human Glucocorticoid Response Elements (GRE) (AID 2282947). As to conditions: HepG2 GRE cis-reporter, Attagene multiplex mRNA; actives raise or lower the signal. The procedure, abridged:
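Reporter transcripts read by RT-PCR with capillary electrophoresis fluorescence after a 24 h chemical exposure of HepG2 cells transiently transfected with multiple cis-element reporter units. Gain or loss fitted against DMSO.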

Assay [2] is described as follows: ATG_ISRE_CIS: Attagene CIS-FACTORIAL HepG2 Assay for human Interferon Regulatory Factor 1 (IRF1) binding to an Interferon-Stimulated Response Element (ISRE) (AID 2282948). As to conditions: HepG2 ISRE cis-reporter (Attagene), mRNA transcription readout; actives raise or lower the signal. The method in brief: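 Endogenous transcription factor activity read as reporter transcript abundance via RT-PCR and capillary electrophoresis. HepG2 cells transiently transfected, 24 h chemical exposure. Gain or loss fitted against DMSO baseline.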

A short description of assay [3]: ATG_M_32_CIS: Attagene CIS-FACTORIAL HepG2 Assay for M32 Transcription Factor (Internal Marker) (AID 2282949).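 Note: background control marker of the multiplexed CIS panel rather than a real target.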 As to conditions: HepG2 Attagene cis-factorial M32 reporter, mRNA; actives raise or lower the signal. The method in brief: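 HepG2 transfectants (cis-regulated reporter transcription units) dosed 24 h. Reporter mRNA by RT-PCR plus CE, analysed as gain or loss relative to DMSO.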

Assay [4] is described as follows: ATG_M_06_CIS: Attagene CIS-FACTORIAL HepG2 Assay for M06 Transcription Factor (Internal Marker) (AID 2282950). As to conditions: HepG2 Attagene CIS-FACTORIAL M06 internal marker reporter; actives raise or lower the signal. The procedure, abridged: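 Steps: transfect HepG2 with multiplexed cis-element reporter constructs; dose chemical 24 h; extract RNA with DNase treatment; reverse-transcribe, PCR-amplify, 6-FAM label, HpaI digest; separate fragments by capillary electrophoresis. Activity fitted both directions versus DMSO.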

The target of assay [5] is Hypoxia-inducible factor 1-alpha (Homo sapiens) (UniProt Q16665). Put plainly: ATG_HIF1a_CIS: Attagene CIS-FACTORIAL HepG2 Assay for human Hypoxia Inducible Factor 1 (HIF1A) (AID 2282951). As to conditions: HepG2 Attagene cis-factorial HIF1a reporter transcription; actives raise or lower the signal. The procedure, abridged: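 Transient MRTU transfection of human HepG2 liver cells, 24 h compound treatment, then total RNA isolation, oligo(dT) reverse transcription, PCR amplification, fluorescent labelling and capillary electrophoresis of reporter fragments. Gain or loss relative to DMSO.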
Sequence of Hypoxia-inducible factor 1-alpha (Homo sapiens) (Q16665 whole entry, looked up, the tested form may be a part): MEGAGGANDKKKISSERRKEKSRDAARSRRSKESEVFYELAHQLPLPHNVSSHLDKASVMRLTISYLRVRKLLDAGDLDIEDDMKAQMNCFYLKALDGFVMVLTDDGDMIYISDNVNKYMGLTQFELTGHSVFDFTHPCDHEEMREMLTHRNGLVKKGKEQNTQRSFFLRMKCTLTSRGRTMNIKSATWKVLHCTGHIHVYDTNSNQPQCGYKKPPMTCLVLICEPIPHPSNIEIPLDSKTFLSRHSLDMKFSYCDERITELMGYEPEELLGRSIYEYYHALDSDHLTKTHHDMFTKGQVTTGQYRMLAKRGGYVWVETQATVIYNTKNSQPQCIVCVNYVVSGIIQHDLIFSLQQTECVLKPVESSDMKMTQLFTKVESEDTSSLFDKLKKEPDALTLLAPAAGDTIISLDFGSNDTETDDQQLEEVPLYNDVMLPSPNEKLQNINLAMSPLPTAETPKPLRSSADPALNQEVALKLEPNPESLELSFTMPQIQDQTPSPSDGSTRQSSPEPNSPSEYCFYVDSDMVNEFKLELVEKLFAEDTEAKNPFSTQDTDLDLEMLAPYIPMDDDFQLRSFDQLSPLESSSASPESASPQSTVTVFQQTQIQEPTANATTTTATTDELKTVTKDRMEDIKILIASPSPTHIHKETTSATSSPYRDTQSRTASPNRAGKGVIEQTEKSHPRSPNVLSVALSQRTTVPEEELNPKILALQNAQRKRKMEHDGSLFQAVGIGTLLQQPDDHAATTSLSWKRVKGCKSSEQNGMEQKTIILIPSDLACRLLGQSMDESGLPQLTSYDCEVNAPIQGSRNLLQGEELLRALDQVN

Assay [6] in a line: ATG_MRE_CIS: Attagene CIS-FACTORIAL HepG2 Assay for human Metal Responsive Element (MRE) (AID 2282954). As to conditions: HepG2 MRE cis-reporter transcription, Attagene multiplex; actives raise or lower the signal. The method in brief: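 Endogenous MRE-dependent transcription read as reporter mRNA in transiently transfected human HepG2 cells at 24 h. RNA reverse-transcribed, PCR-amplified, labelled and resolved by capillary electrophoresis; gain or loss relative to DMSO.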

Assay [7] can be described thus: ATG_PBREM_CIS: Attagene CIS-FACTORIAL HepG2 Assay for human Phenobarbital-responsive Enhancer Module (PBREM) (AID 2282955). As to conditions: HepG2 PBREM cis-reporter, Attagene multiplexed transcription; actives raise or lower the signal. The method in brief: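 Endogenous transcription factors in human liver HepG2 cells drive a PBREM cis-element reporter, whose transcript level after 24 h treatment is quantified by RT-PCR with capillary electrophoresis; activity fitted in both directions against DMSO.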

For assay [8], the target named is Paired box protein Pax-6 (Homo sapiens) (UniProt P26367). Put plainly: ATG_Pax6_CIS: Attagene CIS-FACTORIAL HepG2 Assay for human Paired Box 6 (PAX6) (AID 2282956). As to conditions: HepG2 CIS-FACTORIAL PAX6 reporter transcription, RNA readout; actives raise or lower the signal. The method in brief: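 Read-out is reporter transcript level, measured by RT-PCR with fluorescent primer extension and capillary electrophoresis after 24 h dosing of transfected HepG2 cells. Activity in either direction fitted relative to DMSO control.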
Sequence of Paired box protein Pax-6 (Homo sapiens) (P26367 whole entry, looked up): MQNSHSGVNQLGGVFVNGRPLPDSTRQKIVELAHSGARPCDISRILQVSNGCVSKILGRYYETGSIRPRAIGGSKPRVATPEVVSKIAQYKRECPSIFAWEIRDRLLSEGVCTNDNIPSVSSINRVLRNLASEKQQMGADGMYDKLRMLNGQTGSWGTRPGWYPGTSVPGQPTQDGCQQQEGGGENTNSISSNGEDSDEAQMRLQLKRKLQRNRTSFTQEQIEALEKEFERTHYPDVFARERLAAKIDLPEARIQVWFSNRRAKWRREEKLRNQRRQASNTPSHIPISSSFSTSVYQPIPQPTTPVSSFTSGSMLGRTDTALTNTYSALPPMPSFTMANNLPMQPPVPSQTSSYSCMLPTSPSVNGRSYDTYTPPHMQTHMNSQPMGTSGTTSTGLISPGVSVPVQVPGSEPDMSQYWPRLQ

A short description of assay [9]: ATG_PXRE_CIS: Attagene CIS-FACTORIAL HepG2 Assay for human Pregnane X Receptor Element (PXRE) (AID 2282957). As to conditions: HepG2 Attagene CIS-FACTORIAL PXRE reporter, mRNA; actives raise or lower the signal. The procedure, abridged: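 Fluorescent capillary electrophoresis of amplified reporter cDNA gave the signal, collected 24 h after dosing HepG2 cells that held transfected cis-element reporter constructs.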

The nature of assay [10]: ATG_PPRE_CIS: Attagene CIS-FACTORIAL HepG2 Assay for human Peroxisome Proliferator-activated Response Element (PPRE) (AID 2282958). As to conditions: HepG2 PPRE cis-element reporter, Attagene transcription factor profiling; actives raise or lower the signal. The method in brief:
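HepG2, transient MRTU transfection (cis promoter elements, endogenous TFs). 24 h dosing. RNA → oligo(dT) RT → PCR → 6-FAM primer extension → HpaI digest → CE. Bidirectional fit vs DMSO.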

Assay [11] is described as follows: ATG_RORE_CIS: Attagene CIS-FACTORIAL HepG2 Assay for human RAR-related Orphan Receptor Element (RORE) (AID 2282959). As to conditions: HepG2 Attagene cis-factorial RORE reporter, mRNA; actives raise or lower the signal. The method in brief:
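Transient MRTU transfection of human HepG2 liver cells (FuGene 6); 24 h compound exposure; TriZol RNA, oligo(dT) RT, PCR, FAM labeling, HpaI cut, CE fragment analysis. DMSO = negative control/baseline.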

Assay [12] is described as follows: ATG_Sox_CIS: Attagene CIS-FACTORIAL HepG2 Assay for human SRY-box transcription factor (SOX) (AID 2282960). As to conditions: HepG2 Attagene cis-factorial SOX reporter, mRNA; actives raise or lower the signal. The procedure, abridged: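 Endogenous factor activity in human liver HepG2 cells carrying transfected cis-regulated reporter units. RNA taken 24 h post-dose, reverse-transcribed, PCR-amplified and sized by capillary electrophoresis. Gain or loss of signal fitted relative to DMSO.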

Assay [13] has as its target Transcription factor Sp1 (Homo sapiens) (UniProt P08047). Kind of assay: ATG_Sp1_CIS: Attagene CIS-FACTORIAL HepG2 Assay for human Specificity Protein 1 (Sp1) (AID 2282961). As to conditions: HepG2 Sp1 cis-reporter transcription, actives raise or lower the signal. The procedure, abridged:
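Transient MRTU-transfected HepG2, 24 h compound exposure. Total RNA → oligo(dT) RT → PCR of reporter → 6-FAM primer extension → HpaI digest → CE. Endpoint fitted both directions vs DMSO.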

Assay [14] can be described thus: ATG_SREBP_CIS: Attagene CIS-FACTORIAL HepG2 Assay for human Sterol Regulatory Element Binding (SREBP) (AID 2282962). As to conditions: HepG2 Attagene cis-factorial SREBP reporter, mRNA; actives raise or lower the signal. The procedure, abridged: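 Endogenous SREBP activity read as cis-element-driven reporter transcript in transiently transfected HepG2, 24 h post-dosing; quantified via RT-PCR plus capillary electrophoresis of fluorescent fragments. Gain or loss of signal fitted relative to DMSO baseline.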

The target in assay [15] is Signal transducer and activator of transcription 3 (Homo sapiens) (UniProt P40763). Put plainly: ATG_STAT3_CIS: Attagene CIS-FACTORIAL HepG2 Assay for human Signal Transducer and Activator of Transcription 3 (STAT3) (AID 2282963). As to conditions: HepG2, Attagene cis-factorial STAT3 reporter transcription; actives raise or lower the signal. The procedure, abridged:
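Readout is reporter transcript quantified by RT-PCR and capillary electrophoresis, with 6-FAM primer extension and HpaI digestion. Total RNA is taken 24 h after dosing transiently transfected HepG2 carrying cis-regulated reporter units. Bidirectional fit against DMSO.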

Assay [16] is described as follows: ATG_TA_CIS: Attagene CIS-FACTORIAL HepG2 Assay for human TA Basal Promoter (AID 2282964). As to conditions: HepG2 Attagene CIS-factorial TA basal promoter reporter; actives raise or lower the signal. The method in brief: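 Steps: transfect HepG2 with MRTUs; dose 24 h; isolate RNA, DNase-treat, reverse-transcribe; PCR and FAM-label reporter cDNA; digest with HpaI 2h at 37 C; run capillary electrophoresis. Activity fitted both directions against DMSO.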

A short description of assay [17]: ATG_TCF_b_cat_CIS: Attagene CIS-FACTORIAL HepG2 Assay for human T-Cell-Factor with beta-catenin (TCF/b-cat) (AID 2282965). As to conditions: HepG2 TCF/beta-catenin cis-reporter transcription, actives raise or lower the signal. The procedure, abridged: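 Endogenous transcription factor activity is captured through cis-promoter reporter constructs transiently introduced into human HepG2 liver cells. Induced reporter mRNA is measured after 24 h and fitted bidirectionally relative to DMSO.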

The nature of assay [18]: ATG_TAL_CIS: Attagene CIS-FACTORIAL HepG2 Assay for human TAL Basal Promoter (AID 2282966).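 Note: background control endpoint measuring basal TAL promoter reporter mRNA not a specific factor.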 As to conditions: HepG2 Attagene cis-factorial TAL promoter reporter; actives raise or lower the signal. The method in brief:
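Transiently transfected HepG2 (cis-regulated reporter units), 24 h treatment, mRNA read by fluorescent CE after RT-PCR; bidirectional fit, DMSO baseline.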

The target in assay [19] is Hepatocyte nuclear factor 6 (Homo sapiens) (UniProt Q9UBC0). Kind of assay: ATG_HNF6_CIS: Attagene CIS-FACTORIAL HepG2 Assay for human Hepatocyte Nuclear Factor 6 (HNF6) (AID 2282952). As to conditions: HepG2 Attagene cis-factorial HNF6 reporter transcription; actives raise or lower the signal. The method in brief:
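Activity values derive from bidirectional fitting against DMSO of reporter mRNA levels, measured by capillary electrophoresis of labelled RT-PCR products from HepG2 cells exposed 24 h.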

Assay [20] concerns the target Heat shock factor protein 1 (Homo sapiens) (UniProt Q00613). Kind of assay: ATG_HSE_CIS: Attagene CIS-FACTORIAL HepG2 Assay for human Heat Shock Transcription Factor 1 (HSE) (AID 2282953). As to conditions: HepG2 HSE cis-reporter, Attagene RNA transcription; actives raise or lower the signal. The procedure, abridged:
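Cells were transfected with cis-element-driven reporter constructs, dosed for 24 h, then total RNA was reverse-transcribed and reporter cDNA amplified, FAM-labelled and digested with HpaI. Fragments were resolved by capillary electrophoresis; gain or loss was fitted against DMSO.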

Sequence of Transcription factor Sp1 (Homo sapiens) (P08047 whole entry, looked up): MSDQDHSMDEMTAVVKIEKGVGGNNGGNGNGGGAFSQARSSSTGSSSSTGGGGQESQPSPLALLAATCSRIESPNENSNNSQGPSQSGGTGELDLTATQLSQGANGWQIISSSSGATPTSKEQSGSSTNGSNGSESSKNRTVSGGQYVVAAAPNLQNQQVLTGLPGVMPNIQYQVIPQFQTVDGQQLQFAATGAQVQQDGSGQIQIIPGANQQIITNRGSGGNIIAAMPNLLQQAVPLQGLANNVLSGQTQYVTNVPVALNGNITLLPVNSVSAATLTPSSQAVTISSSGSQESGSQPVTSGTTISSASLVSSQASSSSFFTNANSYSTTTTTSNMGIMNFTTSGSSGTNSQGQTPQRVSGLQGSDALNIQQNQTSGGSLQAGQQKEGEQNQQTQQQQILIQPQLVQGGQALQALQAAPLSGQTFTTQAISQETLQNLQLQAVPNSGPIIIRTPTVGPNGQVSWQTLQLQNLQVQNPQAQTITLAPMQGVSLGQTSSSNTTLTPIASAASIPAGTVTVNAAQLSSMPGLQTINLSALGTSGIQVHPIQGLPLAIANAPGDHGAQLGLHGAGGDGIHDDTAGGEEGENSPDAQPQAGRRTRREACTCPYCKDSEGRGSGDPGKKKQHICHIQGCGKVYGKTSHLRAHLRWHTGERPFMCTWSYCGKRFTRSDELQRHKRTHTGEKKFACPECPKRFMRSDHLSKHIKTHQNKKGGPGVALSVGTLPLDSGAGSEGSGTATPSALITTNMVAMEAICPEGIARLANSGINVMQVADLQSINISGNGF
Sequence of Signal transducer and activator of transcription 3 (Homo sapiens) (P40763 whole entry, looked up): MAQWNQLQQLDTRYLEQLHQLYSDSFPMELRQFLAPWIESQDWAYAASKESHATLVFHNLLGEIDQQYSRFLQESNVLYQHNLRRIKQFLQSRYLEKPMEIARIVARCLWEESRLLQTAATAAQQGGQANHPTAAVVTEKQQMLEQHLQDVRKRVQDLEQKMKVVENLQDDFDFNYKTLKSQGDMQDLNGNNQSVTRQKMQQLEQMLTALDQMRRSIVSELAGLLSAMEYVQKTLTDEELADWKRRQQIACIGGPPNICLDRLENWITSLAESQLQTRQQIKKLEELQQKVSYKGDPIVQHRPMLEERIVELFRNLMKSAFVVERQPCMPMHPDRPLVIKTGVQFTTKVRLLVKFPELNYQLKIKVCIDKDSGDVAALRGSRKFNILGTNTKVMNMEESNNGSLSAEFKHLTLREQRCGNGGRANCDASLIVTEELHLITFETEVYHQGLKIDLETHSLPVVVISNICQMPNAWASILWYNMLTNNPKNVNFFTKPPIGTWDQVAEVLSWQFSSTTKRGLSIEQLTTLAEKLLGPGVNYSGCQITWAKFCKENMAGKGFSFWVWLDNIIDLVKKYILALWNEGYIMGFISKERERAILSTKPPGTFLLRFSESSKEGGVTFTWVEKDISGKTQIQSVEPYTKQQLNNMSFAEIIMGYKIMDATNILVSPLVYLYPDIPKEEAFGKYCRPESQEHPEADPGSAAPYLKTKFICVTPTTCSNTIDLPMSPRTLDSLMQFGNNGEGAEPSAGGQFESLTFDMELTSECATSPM
Sequence of Heat shock factor protein 1 (Homo sapiens) (Q00613 whole entry, looked up, the tested form may be a part): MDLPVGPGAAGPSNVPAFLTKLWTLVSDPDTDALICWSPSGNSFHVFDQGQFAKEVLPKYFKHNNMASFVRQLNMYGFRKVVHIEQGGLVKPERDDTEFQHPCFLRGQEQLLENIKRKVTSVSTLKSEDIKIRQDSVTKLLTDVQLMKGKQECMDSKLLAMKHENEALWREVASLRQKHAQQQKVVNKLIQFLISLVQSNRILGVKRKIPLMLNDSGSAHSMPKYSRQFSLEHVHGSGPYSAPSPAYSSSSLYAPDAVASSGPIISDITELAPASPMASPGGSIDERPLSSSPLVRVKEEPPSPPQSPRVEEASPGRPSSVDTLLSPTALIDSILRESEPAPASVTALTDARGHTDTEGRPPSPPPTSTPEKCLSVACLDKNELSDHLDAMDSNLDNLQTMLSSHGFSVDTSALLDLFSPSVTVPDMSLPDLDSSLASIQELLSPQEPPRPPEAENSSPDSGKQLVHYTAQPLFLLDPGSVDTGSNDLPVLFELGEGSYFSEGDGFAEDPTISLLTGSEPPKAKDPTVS
Sequence of Hepatocyte nuclear factor 6 (Homo sapiens) (Q9UBC0 whole entry, looked up): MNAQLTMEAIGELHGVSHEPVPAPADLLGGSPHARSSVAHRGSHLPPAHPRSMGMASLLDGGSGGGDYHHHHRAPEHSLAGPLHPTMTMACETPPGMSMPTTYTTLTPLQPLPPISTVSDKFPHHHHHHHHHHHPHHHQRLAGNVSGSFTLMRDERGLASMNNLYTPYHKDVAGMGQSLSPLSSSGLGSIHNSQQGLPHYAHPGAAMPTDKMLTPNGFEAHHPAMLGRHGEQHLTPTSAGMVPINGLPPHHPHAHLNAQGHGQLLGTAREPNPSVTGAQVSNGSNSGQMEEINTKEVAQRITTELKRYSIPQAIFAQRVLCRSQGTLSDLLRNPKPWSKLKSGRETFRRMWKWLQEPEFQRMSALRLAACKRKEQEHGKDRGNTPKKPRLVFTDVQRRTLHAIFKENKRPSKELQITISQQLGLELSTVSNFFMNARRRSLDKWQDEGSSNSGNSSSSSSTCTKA

Consider `CC(C)c1nnc2ccc(-c3ocnc3-c3cc(F)ccc3F)cn12`, for which the call in [1], in [2], in assay [3], in assay [4], in assay [5] and in assay [8] was inactive. In addition, the call in assay [10], in assay [11], in assay [12], in assay [14], in assay [15] and in assay [16] was inactive. The result in assay [17] and in assay [18] was inactive. Also, the concentration at half-maximal activity (AC50) in assay [6] is 100 µM (active); in assay [7] it was 83.4 µM (active); in assay [9] it was 26.5 µM (active); in assay [13] it was 125 µM (active).

`CCCCCCCCN(C)C`: the molecule was classed as inactive in assay [1], in assay [2], in assay [3], in assay [4], in assay [5] and in assay [19]. Also, the molecule was called inactive in assay [6], in assay [9], in [11], in assay [12], in assay [13] and in assay [14]. Further, the molecule was called inactive in assay [15], in assay [17] and in [18].

Turning to `CCCCC(CC)C(=O)OCCOCCOCCOC(=O)C(CC)CCCC` (stereo not drawn), the call in assay [1], in assay [2], in assay [3], in [4], in assay [5] and in assay [6] was inactive. Also, the result in assay [7], in [8], in assay [10], in [11], in [12] and in assay [13] was inactive. Moreover, the outcome in [14], in assay [15], in [16], in assay [17] and in assay [18] was inactive. Besides, in assay [9], the AC50 is 27.5 µM (active).

With `CCCCCOC(C)=O`, the call in [1], in assay [2], in assay [3], in [4], in assay [5] and in assay [20] was inactive. Moreover, the molecule was classed as inactive in assay [6], in assay [7], in [9], in [10], in assay [11] and in assay [12]. For the same molecule, the result in [13], in assay [14], in [15], in assay [17] and in assay [18] was inactive.

The term AC50 denotes the concentration giving half of the maximal activity seen.
